Assay outcomes: PubChem, several laboratories
CTSL1 counter: blocks F. hepatica cathepsin L1 in PFM18AAP counter-screen. recombinant F. hepatica cathepsin L1, Z-Leu-Arg-MCA fluorescence. inhibition, % at 5.96 µM. actives 0.49% (n = 300,000). AID 1906;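 active means inhibition above the mean of all tested compounds plus 3 SD, set per screening campaign, cut at about 17% in these data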
PHOSPHO1 block: inhibitors of human PHOSPHO1 phosphatase | AID 1565 | inhibition, % at 13.3 µM | actives 1.1% (n = 290,000) | Q8TCT1 | recombinant PHOSPHO1, absorbance phosphatase assay; in the data active means inhibition above about 60%
TPT1 inh: blocks Candida albicans tRNA 2'-phosphotransferase | recombinant caTPT1, FP RNA substrate dephosphorylation | inhibition, % at 5 µM | actives 0.81% (n = 300,000);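 active means inhibition above the mean of all tested compounds plus 3 SD, set per screening campaign, cut at about 24% in these data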
HNF4A DNA FP: change in binding of human HNF4 alpha to DNA | P41235 | HNF4a-FITC DNA binding, fluorescence polarization, 1 h | activity change, % at 10 µM | actives 0.3% (n = 360,000); in the data active means activity change above about 30%, passing the limit was not always enough
NRP1-CendR mod: modulators of CendR peptide binding to human neuropilin-1. O14786. FAM-RPARPAR peptide binding to NRP-1, fluorescence polarization. inhibition, % at 25 µM. actives 0.85% (n = 360,000). AID 602438;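 active means inhibition or corrected inhibition above about 18%, plus a signal ratio from 0.5 to 1.5, limit read from the data, passing the limit was not always enough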
Target sequence (O14786 whole entry, looked up): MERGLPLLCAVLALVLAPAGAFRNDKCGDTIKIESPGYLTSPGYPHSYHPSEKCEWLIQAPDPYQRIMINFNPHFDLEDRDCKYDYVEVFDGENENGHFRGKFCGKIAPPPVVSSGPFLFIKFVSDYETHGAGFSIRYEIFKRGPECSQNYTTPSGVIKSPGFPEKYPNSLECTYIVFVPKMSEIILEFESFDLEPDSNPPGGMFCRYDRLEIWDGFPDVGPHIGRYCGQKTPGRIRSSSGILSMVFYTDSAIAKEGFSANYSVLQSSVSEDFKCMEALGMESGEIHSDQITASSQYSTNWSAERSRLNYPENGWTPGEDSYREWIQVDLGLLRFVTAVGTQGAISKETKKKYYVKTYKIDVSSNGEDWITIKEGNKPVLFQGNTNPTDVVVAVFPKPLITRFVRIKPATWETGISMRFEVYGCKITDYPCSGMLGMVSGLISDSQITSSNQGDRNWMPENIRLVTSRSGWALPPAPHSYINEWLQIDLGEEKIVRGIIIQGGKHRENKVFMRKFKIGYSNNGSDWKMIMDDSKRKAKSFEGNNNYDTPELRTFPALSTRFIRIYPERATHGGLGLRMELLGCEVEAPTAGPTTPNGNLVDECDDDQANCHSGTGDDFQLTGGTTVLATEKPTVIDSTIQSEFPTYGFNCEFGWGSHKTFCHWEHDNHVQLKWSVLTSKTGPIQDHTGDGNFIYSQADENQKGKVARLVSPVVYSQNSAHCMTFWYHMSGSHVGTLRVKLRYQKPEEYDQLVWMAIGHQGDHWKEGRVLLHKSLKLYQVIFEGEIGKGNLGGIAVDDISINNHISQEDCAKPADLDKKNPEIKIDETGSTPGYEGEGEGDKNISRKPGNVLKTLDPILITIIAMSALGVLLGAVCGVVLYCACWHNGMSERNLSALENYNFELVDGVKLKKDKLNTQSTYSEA
Rpn11 inh: Rpn11 (human) deubiquitinase inhibition. actives 0.59% (n = 360,000). human 26S proteasome, Ub4-pepOG fluorescence polarization; 20S core pre-blocked with epoxomicin. O00487. inhibition, % at 20 µM;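 active means inhibition at 20 µM, scaled to each plate's controls, above about 33%, limit read from the data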
Hits are given with their value; i = inactive; nt = not tested or not shown; ! = a repeat was not active. Rows were chosen to be rich in hits. Some 3.3% of all compounds tested hit in one or more screens of this group.

SMILES | CTSL1 counter | PHOSPHO1 block | TPT1 inh | HNF4A DNA FP | NRP1-CendR mod | Rpn11 inh
Cc1ccc(C)c(NC(=O)CCc2nnc3ccc(NCc4ccco4)nn23)c1 | i | i | i | i | i | i
CSc1nc(N(C)CCO)c2sc3nc(-c4ccco4)c4c(c3c2n1)CCC4 | 22 | i | i | i | i | i
Cc1ccc(O)c(NC(=O)c2ccc3c(c2)C(=O)N(Cc2cccnc2)C3=O)c1 | i | 63 | i | i | i | i
c1ccc2c(c1)oc1c(NCCCn3ccnc3)ncnc12 | i | 72 | i | i | i | i
O=c1c(-c2ccccc2)nc2ccccc2n1C(CCc1ccccc1)c1nc2ccccc2[nH]1 (centres undefined) | nt | nt | nt | i | i | nt
O=C(c1ccco1)N1N=C(C2CCCCC2)CC1(O)C(F)(F)F (centres undefined) | i | i | i | i | i | i
NC(=O)N/N=C/c1ccc(-c2ccc([N+](=O)[O-])cc2)o1 | i | i | i | i | i | i
Cc1ccc(OCC(=O)NNC(=O)CCc2ccccc2)cc1 | i | i | i | i | i | i
COc1ccc(-c2csc(N)n2)cc1 | i | i | i | i | 31 | i
CN(NC(=O)Nc1ccc(Cl)cc1)c1ncc(C(F)(F)F)cc1Cl | i | nt | i | i | i | i
CCCN(CCC)C(=O)CC(c1ccccc1)c1ccco1 (centres undefined) | 41 | i | i | i | i | i
Cc1ccccc1/C=C/c1nc2ccccc2c(=O)n1Cc1ccccc1 | i | i | i | i | i | i
C/C(=N\Nc1ccc(Cl)cc1)c1ccccn1 | i | 94.5 | i | i | i | i
CC(C)(C)c1ccc(C(=O)NCC(=O)OCC(=O)Nc2ccc3c(c2)OCCO3)cc1 | i | i | i | i | i | i
CCCCC1(C)OC(=O)C(=Cc2ccc(-c3ccc(Cl)c(C(=O)O)c3)o2)C(=O)O1 (centres undefined) | i | 86 | i | i | i | i
COc1ccc(N=C(C)C2=C(O)CSC2=O)cc1 | i | 88.8 | i | i | i | i
Cc1nn(-c2ccccc2)c(N)c1Sc1ccc([N+](=O)[O-])cc1 | i | i | i | i | 44 | i
CCc1cc(-c2n[nH]c(=S)n2-c2ccccc2C)cs1 | i | 85.7 | i | i | i | i
CCn1c(C)nc2cc(C(=O)N/N=C/c3ccccc3)ccc21 | i | i | i | i | i | i
COc1ccc(NC(=O)c2ccc(S(=O)(=O)N(C)C)cc2)cc1 | i | i | i | i | i | i
CCOC(=O)c1sc2nc(-c3ccccc3)ccc2c1N | i | i | i | i | i | i
CC(C)N=C1NN=C(c2cccs2)CS1 | i | i | i | i | i | i
CCCCC(=O)Nc1nc(C)c(-c2csc(Nc3ccccc3OC)n2)s1 | i | 93.8 | i | i | i | i
Cc1ccc(C(=O)C(OC(=O)CNC(=O)c2ccc(Cl)cc2)c2ccccc2)cc1 (centres undefined) | 19.6 | i | i | i | i | i
S=c1nc(C2COc3ccccc3O2)[nH][nH]1 (centres undefined) | i | i | i | i | i | i
SMILES | CTSL1 counter | PHOSPHO1 block | TPT1 inh | HNF4A DNA FP | NRP1-CendR mod | Rpn11 inh
Cc1nc(N)sc1-c1csc(Nc2ccccn2)n1 | nt | 70.2 | nt | i | i | i
CC(CN1CCCCC1)OC(=O)c1ccc(Cl)cc1Cl (centres undefined) | i | i | i | i | 22.3 | i
Cc1ccc(S(=O)(=O)C/N=C(/NC(=S)N(c2ccccc2)c2ccccc2)c2ccccc2)cc1 | i | 66.4 | i | i | i | i
COc1ccc(NC(=O)Cn2nnc(C(N)=O)c2N)c(OC)c1 | i | i | i | i | 33 | i
O=C1C=CC(=O)N1CCNc1ncc(C(F)(F)F)cc1Cl | nt | i | nt | i | i | i
CC(C)C(CO)N1CCN(Cc2ccccc2)CCC1=O (centres undefined) | i | i | i | i | 24 | i
O=C1C(c2ccccc2)=[N+]([O-])c2ccccc21 | 31 | nt | i | i | 30 | i
Cc1ccccc1-n1c(=O)c2ccccc2n(CC(=O)NCc2ccco2)c1=O | i | i | i | i | i | i
COc1cc(-c2nn3c(Cc4ccccc4)nnc3s2)cc(OC)c1OC | i | 77 | i | i | i | i
Cc1nc2ccc(CCO)cc2s1 | i | i | i | i | i | i
CCC(Oc1ccccc1)C(=O)Nc1ccsc1C(=O)OC (centres undefined) | i | i | i | i | i | i
CCOc1ccc(S(=O)(=O)NN)cc1 | i | 92 | i | i | i | i
COc1ccc(NC(=O)C/C(C)=N/NC(=O)c2cnccn2)cc1 | i | i | i | 30.3 | i | i
Oc1c(C=C2N=c3ccccc3=N2)sc(=S)n1-c1ccc(F)cc1 | i | i | i | 39! | i | i
CCc1ccccc1OCCOc1ccc(C)cc1OC | i | 60.1 | i | i | i | i
COc1cc(/C=C(\C#N)c2nc3ccc(C)cc3[nH]2)c([N+](=O)[O-])cc1OC | i | i | i | i | i | i
CCOC(=O)c1cc(CC)sc1NC(=O)COC(=O)c1ccccn1 | i | nt | i | i | i | i
CCc1ccc2nc(N3C(=O)C(O)=C(C(=O)c4ccco4)C3c3cccs3)sc2c1 (centres undefined) | i | i | i | i | i | 57.0
CCCCCCCc1n[nH]c(=S)n1Cc1ccccc1 | i | i | i | i | i | i
COc1ccccc1CN(C)C[C@H]1OCc2cnnn2CCCC(=O)N([C@@H](C)CO)C[C@@H]1C | nt | nt | nt | i | i | i
CCOC(=O)c1ccc(NC(=O)c2sc3nc4n(c(=O)c3c2C)CCC4)cc1 | i | i | i | i | i | i
CSc1ccc(C2=CC(=O)C[C@H](c3ccc(Cl)cc3)C2)cc1 | nt | nt | nt | i | 28 | i
NS(=O)(=O)c1cccnc1Nc1cccc(Cl)c1Cl | i | i | i | i | 24 | i
CCOCCOC(=O)c1ccc(NC(=O)c2cc3ccccc3o2)cc1 | nt | nt | nt | i | i | i
O=C1CSC(c2cn(-c3ccccc3)nc2-c2cccs2)N1CC1CCCO1 (centres undefined) | i | i | i | i | 32 | i
SMILES | CTSL1 counter | PHOSPHO1 block | TPT1 inh | HNF4A DNA FP | NRP1-CendR mod | Rpn11 inh
Cc1cccc(-n2nnnc2SCC(=O)c2cc(C)n(CC3CCCO3)c2C)c1 (centres undefined) | i | 93.2 | i | i | i | i
O=C(N/N=C/c1c(O)n(-c2ccc(Cl)cn2)c(=O)c2ccccc12)C1CC1 | i | i | i | i | i | i
CCCOc1ccc(CCc2n[nH]c(=S)n2-c2ccccc2)cc1 | i | i | i | i | i | i
Cc1ccc(-n2nc(C)cc2NC(=O)c2ccc(C)s2)cc1 | i | i | i | i | i | i
COc1cccc2cc(-c3nc4ccccc4o3)c(=O)oc12 | i | i | i | i | 30 | i
CC1(c2nnc(-c3ccccc3)o2)CC(c2cccc(Cl)c2)=NO1 (centres undefined) | i | i | i | i | i | i
